Laboratory results: the supplement of paper PMC11001985
Values without a mark were called inactive.

What follows are targets tested with C#CCNC(=O)CCSSCCC(=O)NCCc1ccc(C=O)c(C=O)c1 (assay: lysine labeling ratio R10:1 (500 µM / 50 µM probe), SILAC-ABPP in living cells; higher = lower intrinsic lysine reactivity toward the probe, active = 2 or less). Conditions: HeLa; probe concentrations 500 vs 50 µM.
Procedure, shortened: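 R, given per lysine, is the filtered median high-probe/low-probe MS1 peptide ratio, with the median then taken across forward and reverse replicates. Cells were living SILAC light and heavy HeLa cells in PBS at room temperature, labelled with 50 µM or 500 µM of an alkyne-tagged, disulfide-linked lysine probe. The ceiling applied is 20.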

Chain of UniProt Q15149 (Q15149 whole entry): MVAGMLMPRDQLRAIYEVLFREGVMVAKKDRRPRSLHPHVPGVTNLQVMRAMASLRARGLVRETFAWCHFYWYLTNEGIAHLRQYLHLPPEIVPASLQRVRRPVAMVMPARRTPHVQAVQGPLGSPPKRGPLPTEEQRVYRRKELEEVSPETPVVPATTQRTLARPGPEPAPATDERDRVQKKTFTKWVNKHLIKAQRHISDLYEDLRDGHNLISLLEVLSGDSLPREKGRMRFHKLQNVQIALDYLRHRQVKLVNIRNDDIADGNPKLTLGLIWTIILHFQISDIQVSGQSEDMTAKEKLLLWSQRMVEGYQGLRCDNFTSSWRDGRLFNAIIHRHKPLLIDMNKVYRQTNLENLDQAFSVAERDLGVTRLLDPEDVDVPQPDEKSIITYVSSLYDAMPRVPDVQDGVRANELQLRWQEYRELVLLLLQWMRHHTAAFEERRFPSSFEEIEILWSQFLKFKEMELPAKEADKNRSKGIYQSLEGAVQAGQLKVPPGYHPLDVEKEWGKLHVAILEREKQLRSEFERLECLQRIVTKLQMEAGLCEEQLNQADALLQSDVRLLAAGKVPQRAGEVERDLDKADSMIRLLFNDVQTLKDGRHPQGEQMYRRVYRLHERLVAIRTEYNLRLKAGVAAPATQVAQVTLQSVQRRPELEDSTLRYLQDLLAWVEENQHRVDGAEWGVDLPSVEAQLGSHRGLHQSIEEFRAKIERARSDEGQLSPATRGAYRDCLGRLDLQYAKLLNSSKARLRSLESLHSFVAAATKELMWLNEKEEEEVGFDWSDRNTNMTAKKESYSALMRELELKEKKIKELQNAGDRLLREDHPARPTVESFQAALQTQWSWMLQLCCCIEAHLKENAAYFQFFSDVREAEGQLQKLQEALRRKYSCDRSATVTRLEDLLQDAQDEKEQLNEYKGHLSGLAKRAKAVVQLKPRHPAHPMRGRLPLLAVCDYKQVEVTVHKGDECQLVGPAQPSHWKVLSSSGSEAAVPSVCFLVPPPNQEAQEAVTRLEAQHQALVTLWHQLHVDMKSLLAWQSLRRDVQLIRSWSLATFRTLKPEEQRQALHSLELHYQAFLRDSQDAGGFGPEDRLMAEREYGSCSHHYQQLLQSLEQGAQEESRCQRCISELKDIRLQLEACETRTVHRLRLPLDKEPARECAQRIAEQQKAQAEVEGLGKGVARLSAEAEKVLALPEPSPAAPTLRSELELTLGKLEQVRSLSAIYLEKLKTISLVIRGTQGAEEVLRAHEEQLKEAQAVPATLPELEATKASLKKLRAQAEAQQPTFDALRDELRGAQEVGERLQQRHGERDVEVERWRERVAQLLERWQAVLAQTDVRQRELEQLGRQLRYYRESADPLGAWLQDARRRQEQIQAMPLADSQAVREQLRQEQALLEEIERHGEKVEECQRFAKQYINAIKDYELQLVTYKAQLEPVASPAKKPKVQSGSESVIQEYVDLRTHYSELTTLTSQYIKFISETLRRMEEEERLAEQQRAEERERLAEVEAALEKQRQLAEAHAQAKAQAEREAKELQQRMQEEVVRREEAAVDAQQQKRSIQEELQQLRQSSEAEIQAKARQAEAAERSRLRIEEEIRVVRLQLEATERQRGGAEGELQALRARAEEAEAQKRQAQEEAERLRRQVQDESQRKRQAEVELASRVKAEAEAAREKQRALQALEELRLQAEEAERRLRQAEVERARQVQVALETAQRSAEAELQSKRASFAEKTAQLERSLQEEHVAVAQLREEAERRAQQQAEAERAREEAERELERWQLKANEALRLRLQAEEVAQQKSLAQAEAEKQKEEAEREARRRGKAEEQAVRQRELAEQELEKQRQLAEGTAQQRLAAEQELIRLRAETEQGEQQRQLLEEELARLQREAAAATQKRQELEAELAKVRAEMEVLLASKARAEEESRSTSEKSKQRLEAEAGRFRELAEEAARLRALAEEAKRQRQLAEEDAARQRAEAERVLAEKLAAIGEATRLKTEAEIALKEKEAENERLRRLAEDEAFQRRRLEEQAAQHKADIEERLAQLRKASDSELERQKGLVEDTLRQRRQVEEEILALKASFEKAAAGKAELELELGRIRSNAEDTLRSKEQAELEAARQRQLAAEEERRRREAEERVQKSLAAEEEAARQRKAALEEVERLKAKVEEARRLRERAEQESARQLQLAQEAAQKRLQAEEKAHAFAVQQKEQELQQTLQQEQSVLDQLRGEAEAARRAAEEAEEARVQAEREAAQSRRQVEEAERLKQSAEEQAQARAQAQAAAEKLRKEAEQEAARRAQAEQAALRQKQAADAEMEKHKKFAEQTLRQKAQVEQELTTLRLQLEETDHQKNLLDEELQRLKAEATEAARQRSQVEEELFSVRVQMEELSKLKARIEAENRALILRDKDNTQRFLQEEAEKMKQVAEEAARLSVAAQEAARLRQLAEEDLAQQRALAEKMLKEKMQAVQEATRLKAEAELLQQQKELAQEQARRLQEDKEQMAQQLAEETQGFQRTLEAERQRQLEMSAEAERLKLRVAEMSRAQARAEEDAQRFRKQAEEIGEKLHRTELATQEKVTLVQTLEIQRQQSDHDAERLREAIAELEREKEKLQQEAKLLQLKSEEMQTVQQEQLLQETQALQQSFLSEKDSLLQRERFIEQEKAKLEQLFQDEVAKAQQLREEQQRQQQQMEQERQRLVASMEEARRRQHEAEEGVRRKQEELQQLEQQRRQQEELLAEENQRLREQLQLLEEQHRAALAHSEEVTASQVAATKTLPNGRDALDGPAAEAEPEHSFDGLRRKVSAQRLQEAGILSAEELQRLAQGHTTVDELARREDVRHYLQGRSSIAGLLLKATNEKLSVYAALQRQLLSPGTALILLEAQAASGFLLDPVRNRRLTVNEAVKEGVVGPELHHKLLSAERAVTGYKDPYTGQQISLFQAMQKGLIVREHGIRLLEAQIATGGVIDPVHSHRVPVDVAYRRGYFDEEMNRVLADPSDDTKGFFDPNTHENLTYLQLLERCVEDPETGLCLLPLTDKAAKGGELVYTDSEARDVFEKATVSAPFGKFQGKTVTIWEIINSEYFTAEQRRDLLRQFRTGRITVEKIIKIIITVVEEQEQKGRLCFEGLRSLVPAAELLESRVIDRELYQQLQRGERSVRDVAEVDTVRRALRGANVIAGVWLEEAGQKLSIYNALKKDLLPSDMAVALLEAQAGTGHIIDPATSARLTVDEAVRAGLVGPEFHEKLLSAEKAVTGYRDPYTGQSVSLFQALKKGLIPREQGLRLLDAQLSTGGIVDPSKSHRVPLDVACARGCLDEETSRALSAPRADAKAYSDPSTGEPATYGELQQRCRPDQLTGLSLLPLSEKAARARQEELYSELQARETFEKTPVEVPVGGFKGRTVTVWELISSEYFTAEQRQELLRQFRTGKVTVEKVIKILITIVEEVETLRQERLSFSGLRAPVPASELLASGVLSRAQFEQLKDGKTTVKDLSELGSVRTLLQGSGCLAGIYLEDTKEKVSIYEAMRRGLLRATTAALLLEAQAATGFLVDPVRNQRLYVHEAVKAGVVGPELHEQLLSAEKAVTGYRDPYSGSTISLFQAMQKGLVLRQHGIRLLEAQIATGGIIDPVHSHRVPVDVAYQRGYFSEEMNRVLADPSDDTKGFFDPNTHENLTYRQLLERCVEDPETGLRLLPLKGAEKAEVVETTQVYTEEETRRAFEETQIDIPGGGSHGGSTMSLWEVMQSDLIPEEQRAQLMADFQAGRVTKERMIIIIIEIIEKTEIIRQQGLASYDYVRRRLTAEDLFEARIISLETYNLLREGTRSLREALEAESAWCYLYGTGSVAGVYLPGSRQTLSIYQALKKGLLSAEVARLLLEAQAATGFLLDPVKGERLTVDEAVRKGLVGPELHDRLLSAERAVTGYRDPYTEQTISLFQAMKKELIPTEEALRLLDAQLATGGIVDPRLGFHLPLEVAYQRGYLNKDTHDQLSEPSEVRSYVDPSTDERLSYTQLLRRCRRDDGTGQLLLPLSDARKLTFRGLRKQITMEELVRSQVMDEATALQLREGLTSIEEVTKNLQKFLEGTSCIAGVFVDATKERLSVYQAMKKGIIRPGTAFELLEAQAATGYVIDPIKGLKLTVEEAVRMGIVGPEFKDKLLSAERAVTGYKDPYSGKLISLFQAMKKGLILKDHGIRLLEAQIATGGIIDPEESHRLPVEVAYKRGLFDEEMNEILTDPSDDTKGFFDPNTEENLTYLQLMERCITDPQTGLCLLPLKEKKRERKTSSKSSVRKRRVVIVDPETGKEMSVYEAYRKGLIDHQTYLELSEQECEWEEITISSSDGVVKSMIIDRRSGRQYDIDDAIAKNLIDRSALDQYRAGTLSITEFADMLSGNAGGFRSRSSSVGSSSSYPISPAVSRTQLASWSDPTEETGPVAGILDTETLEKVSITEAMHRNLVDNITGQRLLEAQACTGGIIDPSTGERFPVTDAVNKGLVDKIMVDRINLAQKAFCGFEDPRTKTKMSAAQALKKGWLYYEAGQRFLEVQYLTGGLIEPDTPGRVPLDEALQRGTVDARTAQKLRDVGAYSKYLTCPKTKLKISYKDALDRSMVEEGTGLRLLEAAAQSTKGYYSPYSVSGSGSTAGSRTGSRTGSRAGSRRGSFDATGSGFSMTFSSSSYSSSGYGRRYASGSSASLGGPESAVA
Chain of UniProt Q7Z3B1 (Q7Z3B1 whole entry, looked up): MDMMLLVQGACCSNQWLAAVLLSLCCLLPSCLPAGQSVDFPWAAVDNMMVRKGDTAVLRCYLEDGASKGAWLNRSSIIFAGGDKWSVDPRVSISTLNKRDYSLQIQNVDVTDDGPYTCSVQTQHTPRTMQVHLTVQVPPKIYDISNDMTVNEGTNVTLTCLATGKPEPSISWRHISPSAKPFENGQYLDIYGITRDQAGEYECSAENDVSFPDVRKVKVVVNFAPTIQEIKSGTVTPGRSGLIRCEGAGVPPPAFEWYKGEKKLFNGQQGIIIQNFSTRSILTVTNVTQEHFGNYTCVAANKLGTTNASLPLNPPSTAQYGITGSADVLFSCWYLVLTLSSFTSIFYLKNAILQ

Row | Target | lysine labeling ratio R10:1
1 | SCFD1 (lysine site: K572) (UniProt Q8WVM8) | 2.58
2 | NEGR1 (lysine site: K180) (UniProt Q7Z3B1) | 1.72 (active)
3 | UniProt Q15286 (lysine site: K121) | 0.72 (active)
4 | UniProt Q86UP0 (lysine site: K324) | 1.82 (active)
5 | BCAP31 (lysine site: K176) (UniProt P51572) | 0.745 (active)
6 | SPTAN1 (lysine site: K250) (UniProt Q13813) | 1.09 (active)
7 | NRP1 (lysine site: K509) (UniProt O14786) | 5.12
8 | ADAM15 (lysine site: K660) (UniProt Q13444) | 4.34
9 | APOB (lysine site: K1642) (UniProt P04114) | 2.17
10 | TKT (lysine site: K314) (UniProt P29401) | 5.08
11 | UniProt Q15149 (lysine site: K195) | 4.55
12 | UniProt P26639 (lysine site: K243) | 3.1
13 | LAMB2 (lysine site: K1720) (UniProt P55268) | 5.02
14 | PTGFRN (lysine site: K763) (UniProt Q9P2B2) | 4.93
15 | UniProt Q15149 (lysine site: K2452) | 3.75
16 | UniProt P02768 (lysine site: K229) | 5.69
17 | UniProt Q15149 (lysine site: K932) | 6.51
